Results reported in PubChem BioAssay (Tox21).
Records with an inconclusive call do not appear. Entries that show only a call come without a potency. Calls of active or inactive are those of the source. Calls come from the whole dose curve; as a rule, active = well fitted inhibition curve with a large enough effect in the repeat runs; inconclusive = weak or mixed curves; inactive = flat fitted curve, though single readings scatter.

molecular target: Voltage-gated inwardly rectifying potassium channel KCNH2 (Homo sapiens) (UniProt Q12809); experiment: Human Ether-a-go-go-Related Gene (hERG) channel small molecule antagonists: fluorescence cell-based qHTS assay (AID 1671200); settings: hERG-U2OS cells, FluxOR thallium flux fluorescence; series mostly up to 76.8 µM; note: nearly all actives have a fitted effect of over 50% in size
Sequence (Q12809 whole entry, looked up): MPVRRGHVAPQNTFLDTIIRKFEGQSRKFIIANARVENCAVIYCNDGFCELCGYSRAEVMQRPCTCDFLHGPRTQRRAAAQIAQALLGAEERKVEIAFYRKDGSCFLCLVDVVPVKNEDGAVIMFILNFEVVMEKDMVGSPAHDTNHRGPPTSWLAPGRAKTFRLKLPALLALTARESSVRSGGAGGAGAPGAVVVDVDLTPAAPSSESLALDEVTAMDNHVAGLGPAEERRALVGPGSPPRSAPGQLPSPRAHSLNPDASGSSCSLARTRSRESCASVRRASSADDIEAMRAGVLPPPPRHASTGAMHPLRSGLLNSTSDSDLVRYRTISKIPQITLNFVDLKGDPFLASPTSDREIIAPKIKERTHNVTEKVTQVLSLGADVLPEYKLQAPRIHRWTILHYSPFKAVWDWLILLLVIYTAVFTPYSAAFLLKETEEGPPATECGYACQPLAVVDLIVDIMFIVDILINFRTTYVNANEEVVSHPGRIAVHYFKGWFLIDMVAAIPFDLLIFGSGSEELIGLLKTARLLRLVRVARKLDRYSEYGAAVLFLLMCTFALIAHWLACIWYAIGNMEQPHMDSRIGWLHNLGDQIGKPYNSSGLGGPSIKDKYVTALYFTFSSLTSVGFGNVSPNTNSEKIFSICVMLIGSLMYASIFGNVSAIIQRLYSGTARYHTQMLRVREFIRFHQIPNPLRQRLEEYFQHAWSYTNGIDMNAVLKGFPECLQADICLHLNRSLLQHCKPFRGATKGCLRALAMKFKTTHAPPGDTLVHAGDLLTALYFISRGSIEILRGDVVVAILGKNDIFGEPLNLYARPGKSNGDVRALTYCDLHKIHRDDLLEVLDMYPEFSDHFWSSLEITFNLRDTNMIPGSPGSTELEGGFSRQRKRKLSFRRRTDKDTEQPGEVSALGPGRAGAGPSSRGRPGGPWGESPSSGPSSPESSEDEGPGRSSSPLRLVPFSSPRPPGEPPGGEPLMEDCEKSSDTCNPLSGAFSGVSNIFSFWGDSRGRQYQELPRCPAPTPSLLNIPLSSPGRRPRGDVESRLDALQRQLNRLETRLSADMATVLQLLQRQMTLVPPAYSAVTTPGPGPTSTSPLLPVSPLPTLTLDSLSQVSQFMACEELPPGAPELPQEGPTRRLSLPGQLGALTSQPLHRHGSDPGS
Source text: National Center for Advancing Translational Sciences [NCATS]
U.S. Environmental Protection Agency [EPA]
National Institutes of Environmental Health Sciences [NIEHS]
National Toxicology Program [NTP]
U.S. Food and Drug Administration [FDA]
Mutations in the hERG channel cause Long QT (LQT) syndrome. LQT syndrome is a cardiac disorder which can cause ventricle arrhythmia and sudden death. Additionally, compounds which block the hERG channel can cause acquired LQT syndrome. Several FDA approved drugs have been removed from the market due to their hERG blocking activity. A cell-based hERG channel inhibition assay can be used to screen chemical compounds that inhibit hERG channel. This assay measures hERG channel activity using thallium ions as surrogate ions to measure potassium into the cells.
Tox21 Assay Protocol Summary:
hERG-U2OS cells were resuspended in culture medium and dispensed into 1536-well, black wall/clear-bottom plates at 1000cells/well/3uL using a Multidrop Combi dispenser (Thermo Fisher, Waltham, MA). After plates were incubated at 37 C overnight, 3 uL of Loading Buffer provided by FluxOR II Potassium Ion Channel Assay kit (Thermo, Carlsbad, CA) was added to each well. The assay plates were then incubated at room temperature in the dark for 1h. […] After the assay plates were incubated at room temperature for 10 min, 1 uL of Stimulus Buffer provided by FluxOR II Potassium Ion Channel Assay kit was added into each well and fluorescence intensity (480nm excitation/540nm emission) was continuously measured for 2 min at 1 second intervals using a Functional Drug Screening System (FDSS) 7000EX kinetic plate reader (Hamamatsu, Japan).

SMILES	Potency
CC(Oc1ccc(Cl)cc1Cl)C(=O)O (stereo not given)	inactive
CCCN(CCC)N=O	inactive
Clc1cccc(Cl)c1Cl	inactive
CC(C)(C)C(O)(CCc1ccc(Cl)cc1)Cn1cncn1 (stereo not given)	inactive
Oc1ccccc1Cl	inactive
c1ccc(-c2ccccc2)cc1	inactive
CCCCCCCCCCCC#N	inactive
c1cc2c3c(cccc3c1)CC2	inactive
CCNc1nc(NC(C)(C)C)nc(SC)n1	inactive
CCCC1COC(Cn2cncn2)(c2ccc(Cl)cc2Cl)O1 (stereo not given)	inactive
COC(=O)NS(=O)(=O)c1ccc(N)cc1	inactive
CCC(C)(CC)c1cc(NC(=O)c2c(OC)cccc2OC)on1	inactive
Cc1ccc(N)cc1N	inactive
O=c1[nH]c(=O)[nH]c(=O)[nH]1	inactive
CC(C)(Cl)Cl	inactive
CON(C)C(=O)Nc1ccc(Cl)c(Cl)c1	inactive
CCCCCOC(=O)c1ccccc1C(=O)OCCCCC	inactive
CCOP(OCC)OCC	inactive
CCC[CH2][Sn]([Cl])([Cl])[Cl]	inactive
COC(=O)c1ccccc1C(=O)OC	inactive

SMILES	Potency
CC(C)OC(=O)Nc1cccc(Cl)c1	inactive
CC1OC(C)OC(C)O1 (stereo not given)	inactive
CC(C)OC(=O)Nc1ccccc1	inactive
CN=C=S	inactive
Nc1c(Cl)c(Cl)nc(C(=O)O)c1Cl	inactive
CCOC(=O)c1ccccc1C(=O)OCC	inactive
CCCN(CCC)c1c([N+](=O)[O-])cc(C(F)(F)F)cc1[N+](=O)[O-]	inactive
CC(C)C1(C)N=C(c2nc3ccccc3cc2C(=O)O)NC1=O (stereo not given)	inactive
CCOP(=S)(OCC)Oc1cnc2ccccc2n1	inactive
Clc1ccc(Cl)cc1	inactive
CCC[N+](=O)[O-]	inactive
Cn1cc(-c2ccccc2)c(=O)c(-c2cccc(C(F)(F)F)c2)c1	inactive
CCN(CC)CCO	inactive
Nc1ccc(Oc2ccc(N)cc2)cc1	inactive
COC(=O)c1ccccc1N	inactive
O=[N+]([O-])c1ccc([As](=O)(O)O)cc1	inactive
COP(N)(=O)SC (stereo not given)	inactive
Nc1ccc(Br)cc1	inactive
CC(C)(C)OOC(C)(C)C	inactive
CN(C)[C@@H]1C(=O)C(C(N)=O)=C(O)[C@@]2(O)C(=O)C3=C(O)c4c(O)cccc4[C@@](C)(O)[C@H]3C[C@@H]12	inactive
